For 29 compounds, outcome and AC50 results are on record in PubChem BioAssay (EPA / NIEHS).

Activity calls are given as the source filed them. The calls were made as follows: active = hit-call score of the fitted dose curve at least 0.9, where 1 is the maximum; inactive = score below 0.9.

The first test in a line: CCTE_Padilla_ZF_Score.Living: CCTE's 144 Hour Post-fertilization zebrafish Assay Score for Viability, Padilla Lab (AID 2284410).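 Also: larval death at 6 dpf judged by absent heartbeat or coagulation.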 Summed up:
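Wild-type zebrafish embryos were exposed singly from 6–8 hpf in sealed wells of Hanks' solution at 26C, then rinsed at 5 dpf. At 6 dpf, blinded assessors scored mortality (no heartbeat or coagulation) by stereomicroscopy, fitted against DMSO.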
As to `FC(F)(F)C(F)(F)C(F)(F)C(F)(F)C(F)(F)C(F)(F)CC1CO1` (stereo not drawn), the outcome was inactive.

Regarding `C=CC(F)(F)C(F)(F)C(F)(F)C(F)(F)C(F)(F)C(F)(F)C(F)(F)C(F)(F)F`, the outcome was inactive.

For `FC(F)(F)C(F)(F)C(F)(F)C(F)(F)C(F)(F)C(F)(F)C(F)(F)C(F)(F)F`, the call was inactive.

Regarding `FC(F)(F)C(F)(F)C(F)(F)C(F)(F)C(F)(F)C(F)(F)C(F)(F)I`, the call was inactive.

On to `O=C(O)C(F)(F)C(F)(F)OC(F)(F)F`, for which the outcome was inactive.

For `O=C(O)C(F)(F)C(F)(F)C(F)F`, the compound was called inactive.

Take `O=C(O)C(F)(F)C(F)(F)F`: the result was inactive.

Consider `N=C(N)C(F)(F)C(F)(F)C(F)(F)C(F)(F)C(F)(F)C(F)(F)C(F)(F)F`, for which the AC50 was 22.2 µM (active).

Turning to `O=C(O)C(F)(F)C(F)(F)C(F)(F)C(F)(F)C(F)(F)C(F)(F)C(F)(F)C(F)(F)Cl`, the AC50 was 35.5 µM (active).

As to `O=S(=O)(OCCOC(F)(F)F)C(F)(F)F`, the call was inactive.

For the compound `FC(F)(F)C(F)(F)CNCC(F)(F)C(F)(F)F`, the compound was classed as inactive.

On to `O=C(O)C(F)(OC(F)(F)C(F)(OC(F)(F)C(F)(OC(F)(F)C(F)(F)C(F)(F)F)C(F)(F)F)C(F)(F)F)C(F)(F)F` (stereo not drawn), for which the outcome was inactive.

In the case of `C=CC(=O)OCC(F)(F)C(F)(F)C(F)(F)C(F)(F)COC(=O)C=C`, the AC50 was 9.44 µM (active).

With `O=C(O)C=C(C(F)(F)F)C(F)(F)F`, the outcome was inactive.

Turning to `Cc1ccc(S(=O)(=O)OCC(F)(F)C(F)(F)C(F)(F)C(F)(F)C(F)(F)C(F)F)cc1`, the compound was classed as inactive.

Turning to `FC(F)(F)C(F)(F)C(F)(F)CI`, the compound was called inactive.

As to `O=S(=O)(O)C(F)(F)C(F)(F)C(F)(F)C(F)(F)C(F)(F)C(F)(F)C(F)(F)F`, the AC50 is 71 µM (active).

On to `CCCCCCCCC(F)(F)C(F)(F)C(F)(F)C(F)(F)C(F)(F)C(F)(F)F`, for which the compound was classed as inactive.

`C=C(C)C(=O)OCCC(F)(F)C(F)(F)C(F)(F)C(F)(F)C(F)(C(F)(F)F)C(F)(F)F`: the result was inactive.

Consider `OCC(F)(F)C(F)(F)C(F)(F)C(F)F`, for which the compound was classed as inactive.

For `FC(F)(F)C(F)(F)C(F)(F)C(F)(F)C(F)(F)CCI`, the compound was called inactive.

Regarding `O=C(O)C(F)(F)C(F)(F)C(F)(F)C(F)(F)C(F)(F)C(F)(F)C(F)(F)C(F)(F)C(F)(F)C(F)(F)C(F)(F)C(F)(F)C(F)(F)F`, the result was inactive.

Regarding `C=CC(=O)OCC(F)(F)C(F)(F)C(F)(F)C(F)(F)C(F)(F)C(F)(F)C(F)(F)F`, the compound was called inactive.

With `FC(F)(F)C(F)(F)C(F)(F)C(F)(F)C(F)(F)C(F)(F)C(F)(F)C(F)(F)CCS`, the outcome was inactive.

For the compound `FC(F)(F)C(F)(F)C(F)(F)C(F)(F)CCI`, the result was inactive.

Consider `O=C(O)C(F)(F)C(F)(F)C(F)(F)F`, for which the call was inactive.

In the case of `FC(F)(Br)C(F)(F)C(F)(F)C(F)(F)C(F)(F)C(F)(F)Br`, the compound was classed as inactive.

`FC(F)(I)C(F)(F)C(F)(F)C(F)(F)I`: the call was inactive.

Take `O=C(O)C(F)(F)C(F)(F)C(F)(F)C(F)(F)C(F)(F)C(F)(F)C(F)(F)C(F)(F)C(F)(F)C(F)(F)C(F)(F)C(F)(F)F`: the call was inactive.

Another test in a line: CCTE_Padilla_ZF_Score.General: CCTE's 144 Hour Post-fertilization zebrafish Assay Score for General Malformation, Padilla Lab (AID 2284411). The essentials:
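Wild-type zebrafish embryos were plated singly at 6-8 hpf in 10% Hanks' and exposed in sealed wells at 26C until rinsed on 5 dpf. At 6 dpf two blinded assessors scored mortality, hatching and malformations by stereomicroscopy; gain-of-signal versus DMSO.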
For `FC(F)(F)C(F)(F)C(F)(F)C(F)(F)C(F)(F)C(F)(F)CC1CO1` (stereo not drawn), the compound was classed as inactive.

As for `C=CC(F)(F)C(F)(F)C(F)(F)C(F)(F)C(F)(F)C(F)(F)C(F)(F)C(F)(F)F`, the compound was classed as inactive.

Take `FC(F)(F)C(F)(F)C(F)(F)C(F)(F)C(F)(F)C(F)(F)C(F)(F)C(F)(F)F`: the compound was classed as inactive.

Turning to `FC(F)(F)C(F)(F)C(F)(F)C(F)(F)C(F)(F)C(F)(F)C(F)(F)I`, the AC50 was 11.8 µM (active).

Consider `O=C(O)C(F)(F)C(F)(F)OC(F)(F)F`, for which the outcome was inactive.

For the compound `O=C(O)C(F)(F)C(F)(F)C(F)F`, the result was inactive.

On to `O=C(O)C(F)(F)C(F)(F)F`, for which the compound was classed as inactive.

Regarding `N=C(N)C(F)(F)C(F)(F)C(F)(F)C(F)(F)C(F)(F)C(F)(F)C(F)(F)F`, the outcome was inactive.

With `O=C(O)C(F)(F)C(F)(F)C(F)(F)C(F)(F)C(F)(F)C(F)(F)C(F)(F)C(F)(F)Cl`, the AC50 was 16.7 µM (active).

In the case of `O=S(=O)(OCCOC(F)(F)F)C(F)(F)F`, the compound was classed as inactive.

On to `FC(F)(F)C(F)(F)CNCC(F)(F)C(F)(F)F`, for which the result was inactive.

As for `O=C(O)C(F)(OC(F)(F)C(F)(OC(F)(F)C(F)(OC(F)(F)C(F)(F)C(F)(F)F)C(F)(F)F)C(F)(F)F)C(F)(F)F` (stereo not drawn), the compound was classed as inactive.

Regarding `C=CC(=O)OCC(F)(F)C(F)(F)C(F)(F)C(F)(F)COC(=O)C=C`, the call was inactive.

On to `O=C(O)C=C(C(F)(F)F)C(F)(F)F`, for which the outcome was inactive.

`Cc1ccc(S(=O)(=O)OCC(F)(F)C(F)(F)C(F)(F)C(F)(F)C(F)(F)C(F)F)cc1`: the AC50 was 8.85 µM (active).

As for `FC(F)(F)C(F)(F)C(F)(F)CI`, the compound was called inactive.

For the compound `O=S(=O)(O)C(F)(F)C(F)(F)C(F)(F)C(F)(F)C(F)(F)C(F)(F)C(F)(F)F`, the AC50 is 16.6 µM (active).

As for `CCCCCCCCC(F)(F)C(F)(F)C(F)(F)C(F)(F)C(F)(F)C(F)(F)F`, the call was inactive.

Consider `C=C(C)C(=O)OCCC(F)(F)C(F)(F)C(F)(F)C(F)(F)C(F)(C(F)(F)F)C(F)(F)F`, for which the compound was classed as inactive.

Turning to `OCC(F)(F)C(F)(F)C(F)(F)C(F)F`, the result was inactive.

For `FC(F)(F)C(F)(F)C(F)(F)C(F)(F)C(F)(F)CCI`, the AC50 is 54.7 µM (active).

In the case of `O=C(O)C(F)(F)C(F)(F)C(F)(F)C(F)(F)C(F)(F)C(F)(F)C(F)(F)C(F)(F)C(F)(F)C(F)(F)C(F)(F)C(F)(F)C(F)(F)F`, the compound was classed as inactive.

Regarding `C=CC(=O)OCC(F)(F)C(F)(F)C(F)(F)C(F)(F)C(F)(F)C(F)(F)C(F)(F)F`, the compound was called inactive.

Regarding `FC(F)(F)C(F)(F)C(F)(F)C(F)(F)C(F)(F)C(F)(F)C(F)(F)C(F)(F)CCS`, the call was inactive.

`FC(F)(F)C(F)(F)C(F)(F)C(F)(F)CCI`: the outcome was inactive.

As for `O=C(O)C(F)(F)C(F)(F)C(F)(F)F`, the outcome was inactive.

For `FC(F)(Br)C(F)(F)C(F)(F)C(F)(F)C(F)(F)C(F)(F)Br`, the compound was classed as inactive.

Regarding `FC(F)(I)C(F)(F)C(F)(F)C(F)(F)I`, the AC50 was 24.3 µM (active).

Turning to `O=C(O)C(F)(F)C(F)(F)C(F)(F)C(F)(F)C(F)(F)C(F)(F)C(F)(F)C(F)(F)C(F)(F)C(F)(F)C(F)(F)C(F)(F)F`, the compound was called inactive.

For orientation: AC50 means the midpoint of the concentration-response curve, whichever way the signal moves.
